High-throughput results (PubChem BioAssay)
This is a sample that favours compounds with a hit; in the whole collection about 7.4% have one here.
NPC1 prom act: NPC1 promoter activation; Huh7 NPC1 promoter luciferase reporter, 24 h; Potency, µM (titrated, usually from 9.22 µM), without a hit: at the top dose activation, hits mostly activators; 320,000 tested, 2.4% active; AID 485313; also: % of control where 0% means no effect; nearly all actives have a fitted effect of over 60% in size
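Huh7 reporter cells (NPC1 promoter driving luciferase) are dosed with compound for 24 h at 37 °C, 5% CO2; luciferase detection reagent is then added and luminescence measured after 10 min at ambient temperature.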
FLuc modulator: inhibits or activates purified firefly luciferase, miR-21 counter-screen. AID 588342. Potency, µM (doses to about 57.5 µM), inactives show top-dose activity change, negative = inhibition, hits mostly inhibitors. 360,000 tested, 6.9% active. purified FLuc, Km substrates, luminescence inhibition. P08659;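 also: plate controls were vehicle for no effect and reference inhibitor for full effect; nearly all actives have a fitted effect of over 55% in size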
Target sequence (P08659 whole entry, looked up): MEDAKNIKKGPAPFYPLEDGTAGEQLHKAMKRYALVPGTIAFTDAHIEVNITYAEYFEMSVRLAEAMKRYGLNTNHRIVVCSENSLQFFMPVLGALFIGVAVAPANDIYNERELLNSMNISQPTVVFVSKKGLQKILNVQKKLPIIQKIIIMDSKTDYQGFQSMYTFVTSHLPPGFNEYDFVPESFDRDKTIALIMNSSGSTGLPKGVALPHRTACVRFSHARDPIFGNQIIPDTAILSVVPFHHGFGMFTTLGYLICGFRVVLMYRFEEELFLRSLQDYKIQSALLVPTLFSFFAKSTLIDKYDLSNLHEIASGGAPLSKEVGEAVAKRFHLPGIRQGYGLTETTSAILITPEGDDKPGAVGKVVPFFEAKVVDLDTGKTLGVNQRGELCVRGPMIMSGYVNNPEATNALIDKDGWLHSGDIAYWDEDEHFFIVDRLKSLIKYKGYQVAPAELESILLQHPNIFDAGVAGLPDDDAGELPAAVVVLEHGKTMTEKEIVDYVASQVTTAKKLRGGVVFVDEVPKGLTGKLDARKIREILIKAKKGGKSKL
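Biochemical qHTS of compounds, final roughly 60 µM downward over six points, against 10 nM purified firefly luciferase using Km concentrations of substrates (10 uM D-luciferin, 10 uM ATP) in Tris acetate pH 7.5 buffer; luminescence output.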
ELG1 genotox: inducers of genotoxicity in HEK293T ELG1-luciferase cells; 330,000 tested, 1.3% active; HEK293T ELG1-luciferase reporter, luminescence, 16 h; AID 504466; Potency, µM (series often up to 46 µM), inactives show at the top dose activity change, positive = activation, actives largely listed as activators; also: % of control where 0% means no effect; nearly all actives have a fitted effect of over 60% in size
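HEK293T cells expressing luciferase-tagged ELG1 were exposed to compound or DMSO vehicle for 16 hr at 37 °C and 5% CO2. Luciferase activity was then measured with ONE-Glo after 30 min at room temperature.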
Luc counter: counter-screen: inhibitors of Kinase-Glo firefly luciferase | Kinase-Glo luciferase, ATP luminescence, 8 min | 200,000 tested, 0.28% active | AID 1379 | Potency, µM (series often up to 38.3 µM), for inactives: at the highest dose activity change, negative = inhibition, hits mostly inhibitors; also: % is scaled to controls: 0 for no effect and ±100 for the full control effect; nearly all actives have a fitted effect of over 60% in size
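Substrate mix (final 50 mM imidazole pH 7.2, 50 mM KCl, 7 mM MgCl2, 10 uM ATP, 0.01% Tween 20, 0.05% BSA) plus pin-tool compound, then Kinase-Glo detection mix; 8 min ambient, luminescence read.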
Rab9 promoter act: activators of Rab9 promoter. Huh7 Rab9 promoter-luciferase reporter, luminescence, 24 h. Potency, µM (titrated, usually from 9.22 µM), without a hit: at the top dose activation, negative = inhibition, hits mostly activators. 320,000 tested, 2.8% active; also: % of control where 0% means no effect; nearly all actives have a fitted effect of over 60% in size
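Steps: seed 1500 Huh7 Rab9-luc cells per well, rest 2 h at 37 °C; add compound in DMSO; incubate 24 h; add luciferase reagent, 10 min ambient; read luminescence.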
SMN2 splice enh: SMN2 splice variant enhancement; AID 1458; 210,000 tested, 2.8% active; HEK293 SMN2-luciferase splicing reporter, luminescence, 30-36 h; Potency, µM (titrated, usually from 46.1 µM), without a hit: top-dose activity change, positive = activation, most hits filed as activators; also: % of control where 0% means no effect; nearly all actives have a fitted effect of over 55% in size
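HEK293 cells carry an SMN2 […]–luciferase reporter in which exon 7 inclusion puts luciferase in frame. Cells were plated 10-12 h before compound addition, then incubated 30-36 h at 37C. ONE-Glo luminescence was read; sodium butyrate at 4.5 mM final served as control.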
Active calls of the source: *; [ ] = another dose, or the depositor's remark. Calls follow the shape of the dose curve; as a rule, active = well fitted curve in the direction sought with a large enough effect; inconclusive = small, poorly fitted or top-dose-only effect, or another doubt; inactive = no such curve, though single readings can be large; an effect the other way counts as inactive or inconclusive. Potency is read from the fitted curve at half-maximal effect.

Cn1cc(SCC(=O)Nc2ccc3c(c2)OCCO3)c2ccccc21 was read as NPC1 prom act 14%, FLuc modulator 17µM*, ELG1 genotox inconclusive, Luc counter 0%, Rab9 promoter act 11% and SMN2 splice enh 2%.
`COc1ccc2nc(NC(=O)c3cccc(S(=O)(=O)N4CCOCC4)c3)sc2c1` gave NPC1 prom act 0%, FLuc modulator 11µM*, ELG1 genotox 0%, Luc counter 2%, Rab9 promoter act 4% and SMN2 splice enh -29%.
`COc1cc(C=O)c([N+](=O)[O-])cc1OC` gave Luc counter -2% and SMN2 splice enh -14%.
For Cc1cc(C(=O)CSc2cccc[n+]2[O-])c(C)n1-c1ccc(OC(F)F)cc1 the results were NPC1 prom act inconclusive, FLuc modulator 15µM*, ELG1 genotox 8% and Rab9 promoter act inconclusive.
For Cc1nn(C)c(C)c1/C=N/NC(=O)c1csc2ccccc12 the results were NPC1 prom act -2%, FLuc modulator 17µM*, ELG1 genotox 15%, Luc counter 3%, Rab9 promoter act 26% and SMN2 splice enh -3%.
O=C(CNC(=O)c1ccccc1)OCCCOC(=O)CNC(=O)c1ccccc1 was read as NPC1 prom act 0%, FLuc modulator 8%, ELG1 genotox 18% and Rab9 promoter act -1%.
Cc1cc(NC(=O)C(C)SCC(=O)Nc2ccccc2C(C)(C)C)no1 (configuration not stated) was read as NPC1 prom act -5%, FLuc modulator 2%, ELG1 genotox inconclusive and Rab9 promoter act 0%.
Screening Cc1ccnc(NC(=O)CCCNC(=O)c2ccc(Cl)cc2)c1 returned NPC1 prom act inconclusive, FLuc modulator 17µM*, ELG1 genotox inconclusive and Rab9 promoter act inconclusive.
`Nc1nnc(CC(=O)N/N=C/c2cccc([N+](=O)[O-])c2)s1` gave NPC1 prom act 5%, FLuc modulator 3%, ELG1 genotox 1%, Luc counter 0%, Rab9 promoter act 6% and SMN2 splice enh -10%.
Cc1ccc(C)c(Nc2cc(C(=O)NCc3cccnc3)c3ccccc3n2)c1 was read as NPC1 prom act 0%, FLuc modulator inconclusive, ELG1 genotox -10% and Rab9 promoter act 1%.
CCc1nnc(NC(=O)c2ccc(Cl)nc2)s1 was read as NPC1 prom act 26%, FLuc modulator 13µM*, ELG1 genotox inconclusive, Luc counter -5%, Rab9 promoter act inconclusive and SMN2 splice enh 26%.
Screening Cc1ccc(-c2cc(C(=O)NCc3ccccn3)no2)cc1 returned NPC1 prom act inconclusive, FLuc modulator 17µM*, ELG1 genotox 13µM*, Luc counter -2%, Rab9 promoter act inconclusive and SMN2 splice enh 28µM*.
`Cc1nn(-c2ccccc2)c(Cl)c1/C=N/NC(=O)CNC(=O)c1ccccc1Cl` gave NPC1 prom act 6%, FLuc modulator 19µM*, ELG1 genotox -3%, Luc counter 0%, Rab9 promoter act 7% and SMN2 splice enh 4%.
Clc1ccccc1Cn1nnc(-c2cccs2)n1 was read as NPC1 prom act 3.2µM*, FLuc modulator 15µM*, ELG1 genotox 18µM*, Luc counter 1%, Rab9 promoter act 3.5µM* and SMN2 splice enh 13µM*.
CCOc1ccc(-c2cc(CCCC(=O)NCCCOC)no2)cc1 was read as NPC1 prom act -2%, FLuc modulator 12µM*, ELG1 genotox 0%, Luc counter -4%, Rab9 promoter act 8% and SMN2 splice enh 17%.
Screening CCOc1ccc(-n2nc3cc(C)c(NC(=O)c4cc(OCC)c(OCC)c(OCC)c4)cc3n2)cc1 returned FLuc modulator 0% and SMN2 splice enh 0%.
Screening O=C(COc1ccc2c(c1)OCO2)Nc1cccc(F)c1 returned NPC1 prom act 14%, FLuc modulator 9.5µM*, ELG1 genotox 13µM* and Rab9 promoter act -1%.
Cc1cccc(C(=O)NCCc2nnc(SCC(=O)Nc3cccc(C(=O)O)c3)n2C)c1 was read as NPC1 prom act -1%, FLuc modulator -17%, ELG1 genotox -4% and Rab9 promoter act 3%.
`COc1ccc(N2CC(C(=O)OC(C)C(=O)c3ccccc3)CC2=O)cc1` (configuration not stated) gave NPC1 prom act -11%, FLuc modulator -1%, ELG1 genotox 2%, Luc counter -2% and Rab9 promoter act 0%.
Screening c1ccc(SCc2cc(-c3ccccc3)no2)cc1 returned NPC1 prom act 3.5µM*, FLuc modulator 8.5µM*, ELG1 genotox inconclusive, Luc counter 0%, Rab9 promoter act 2.5µM* and SMN2 splice enh 247%.
COc1cccc(-c2nc(-c3ccc(NC(=O)Cc4ccccc4OC)cc3)no2)c1 was read as NPC1 prom act 0%, FLuc modulator inconclusive, ELG1 genotox -18%, Luc counter 2%, Rab9 promoter act -6% and SMN2 splice enh 15%.
For O=C(O)/C(Cc1cn[nH]n1)=N\O the results were Luc counter -4%[7.66 µM] and SMN2 splice enh -12%[9.22 µM].
Screening CN1CCc2nc(NC(=O)COc3ccc4ccccc4c3)sc2C1 returned NPC1 prom act -3%, FLuc modulator 2%, ELG1 genotox -20%, Luc counter 1%, Rab9 promoter act 0% and SMN2 splice enh -72%.
For COC(=O)COc1cccc(NC(=O)c2cccc(C)c2)c1 the results were NPC1 prom act 1%, FLuc modulator inconclusive, ELG1 genotox 3%, Luc counter 1%, Rab9 promoter act -3% and SMN2 splice enh 8%.
Cc1onc(NC(=O)c2ccc(Cl)cc2Cl)c1Br was read as NPC1 prom act inconclusive, FLuc modulator inconclusive, ELG1 genotox inconclusive, Luc counter -2% and Rab9 promoter act 3.2µM*.
`COc1ccc(CC(=O)NCc2ccc(Cl)cc2)cc1S(=O)(=O)N1CCOCC1` gave NPC1 prom act 1%, FLuc modulator 2%, ELG1 genotox -3% and Rab9 promoter act 0%.
`N#C/C(C(=O)Nc1ccc(Cl)cc1)=C(/S)Nc1ccccc1` gave NPC1 prom act 0%, FLuc modulator 15µM*, ELG1 genotox -3% and Rab9 promoter act -1%.
O=C(Nc1nc2c(s1)CCCC2)C1CCCN1C(=O)c1cccs1 (configuration not stated) was read as NPC1 prom act 2%, FLuc modulator 2%, ELG1 genotox 2%, Luc counter 12%, Rab9 promoter act -1% and SMN2 splice enh 0%.
CC(C)COc1ccc(/C=C2/Sc3ccccc3C2=O)cc1 was read as NPC1 prom act inconclusive, FLuc modulator 1.3µM*, ELG1 genotox inconclusive, Luc counter -24%, Rab9 promoter act 22% and SMN2 splice enh inconclusive.
